Source: PubChem BioAssay AID745 (Emory University Molecular Libraries Screening Center, 2007)
Among all 33,000 compounds or so, about 40 (0.1%) were called active. Rule as the data show it: active = z-score below about -3; inactive = the rest. Only a selection was taken, and actives are over-represented in it overall.

assay: inhibitors of measles virus growth in cells, primary screen, measles RdRp inhibitor project, cell-based, single point, HTS (AID 745); conditions: infected Vero cells, GFP fluorescence, 64 h; stronger effect = lower value

z-score, inactive:
COc1ccc(NC(=O)Cn2c(=O)n(CCc3ccccc3)c(=O)c3c(C)c(C)sc32)cc1 2.83, CC(=O)NC1=NN(C(C)=O)C(c2ccc3c(c2)OCO3)S1 (stereo not given) -0.09, C=CCOC(=O)C1=C(C)N=C2SCCC(=O)N2C1c1ccc(Br)cc1 (stereo not given) -1.08, Cc1cc(C)cc(NC(=O)C(C)N(c2ccccc2)S(C)(=O)=O)c1 (stereo not given) 0.11, CCOP(=O)(Cc1cc(C(C)(C)C)c(O)c(C(C)(C)C)c1)OCC -1.02, CC(=O)N1CCc2cc(Br)cc(S(=O)(=O)NCCCN3CCCCCC3)c21 0.64, CC(=O)c1cccc(NC(=O)c2ccccc2C(=O)O)c1 -0.2, COc1cc(C2NC(=O)N(C)C(C)=C2C(=O)OCCc2ccccc2)cc(Br)c1O (stereo not given) -0.63, O=C1COc2ccc(Cl)cc2N1 0.06, O=C1NCCCCC1Nc1ccc(N2C(=O)CCCC2=O)cc1[N+](=O)[O-] (stereo not given) -1.9, Clc1ccc(-c2ncnn2-c2cccc(Cl)c2)cc1 -0.25, COc1ccccc1-c1nc2nc(C)cc(=O)n2[nH]1 -0.19, COc1ccc(C=NCCC2(c3ccc(OC)cc3)CCOC(C)(C)C2)cc1 (stereo not given) -0.17, CC(C)CC(=O)N1CCN(Cc2ccccc2Br)CC1 0.09, O=C(Nc1ccc(Cl)cn1)c1ccc(-c2ccc(Cl)cc2)o1 -0.31, Cc1ccc(S(=O)(=O)n2nc(OC(=O)c3ccc(F)cc3)cc2N)cc1 -1.65, Cc1ccc(C(=O)Nc2ccc(Br)cn2)cc1C -0.15, COC(=O)c1sc(=S)n(-c2ccc(OC)c(Cl)c2)c1N 0.31, CC(C)Sc1oc(-c2ccc(F)cc2)nc1S(=O)(=O)c1ccc(Cl)cc1 -1.46, Cc1onc(-c2ccccc2)c1C(=O)N1CCN(c2ccc(OCc3ccccc3)cc2)CC1 -0.43, COc1ccc(-c2c(C(F)(F)F)oc3cc(O)ccc3c2=O)cc1 0.21, Cc1ccc(C(=O)CC2(O)C(=O)N(C(C)C)c3ccccc32)c(C)c1 (stereo not given) -0.29, COc1cc(NC(=O)c2cc(-c3ccc(Cl)cc3)on2)c(OC)cc1Cl -0.12, CCOc1ccc(Nc2cc(C(=O)NCCN3CCCC3)c3ccccc3n2)cc1 -0.89, COC(=O)Cn1c(=O)n(-c2ccccc2)c(=O)n1CC(=O)OC 1.19, O=C(c1ccc(-n2c(=S)[nH]c3ccccc3c2=O)cc1)N1CCN(C2CCCCC2)CC1 -0.06, CCC(=O)Nc1cccc(-c2nc3ncccc3o2)c1 0.77, Cc1nn(C)c(C)c1S(=O)(=O)Nc1ccc(C(C)C)cc1 -0.07, CCC(C(=O)NCCC(C)C)N1C(=O)CSc2ccc(C(C)(C)C)cc21 (stereo not given) 0.55, Cc1cccc(C(=O)Nc2ccc(-c3nc4cc(C(C)(C)C)ccc4o3)cc2)c1 -0.77, N#Cc1c(NC(=O)CCCC(=O)O)sc2c1CCCC2 -0.15, O=C1CCCN1CCCn1c(=S)[nH]c2ccccc2c1=O -0.96, O=C(O)CCNC(=O)Cn1cnc2sc3c(c2c1=O)CCCC3 1.62, CC(=O)N1CCc2cc(S(=O)(=O)CCC(=O)Nc3ccc(C(F)(F)F)cc3)ccc21 -0.69, COc1ccc(C2/C(=C(\O)c3ccccc3)C(=O)C(=O)N2CO)cc1 (stereo not given) -0.38, Cc1ccc(C2NC(=O)c3c(sc4c3CCCC4)N2)c(O)c1 (stereo not given) -1.13, COc1ccc(NC(=O)CN(c2cc(C(F)(F)F)ccc2Cl)S(=O)(=O)c2ccccc2)cc1 -0.33, COc1cccc(OC)c1C(=O)Oc1cccc2ccc(C)nc12 -0.39, COc1ccc(C=Cc2nc3ccccc3[nH]2)cc1 -0.15, COc1ccc(NC(=O)CN2C(=O)C3C4CCC(C4)C3C2=O)cc1 (stereo not given) 0.52, CC(C)(C)c1nnc(Nc2ccc3c(c2)OCO3)[nH]c1=O -0.67, O=C1C(=O)N(c2nccs2)C(c2ccccc2Cl)/C1=C(\O)c1ccc(F)cc1 (stereo not given) 1.65, O=C(CCCn1c(=O)[nH]c2cc(Cl)ccc2c1=O)NCCc1c[nH]c2ccccc12 -0.02, Cc1cc(C)cc(NC(=O)c2cnn3c(C(F)(F)F)cc(-c4ccco4)nc23)c1 0.42, CCOC(=O)c1cnc2ccc(Cl)cc2c1Nc1ccc2c(c1)OCCO2 -0.29, CCCc1n(CC(O)COc2cccc(Cl)c2)c2ccccc2[n+]1C (stereo not given) 0.55, Cc1cc(Cl)ccc1OC1C(=O)N(c2cccc([N+](=O)[O-])c2)C1c1ccccc1Cl (stereo not given) -0.08, CCC(C)NC(=O)C1(C)CCC(=O)N1CCN1CCCCCC1 (stereo not given) -0.27, CCC(NS(=O)(=O)c1ccc(Oc2ccc([N+](=O)[O-])cc2)cc1)C12CC3CC(CC(C3)C1)C2 (stereo not given) -1.36, S=c1[nH]c(-c2ccc(Cl)cc2)cn1-c1cccc(Cl)c1 -0.55, O=C(O)c1ccc(-n2cnnn2)cc1 1.04, Cc1ccc(CNC(=O)CCSCc2cccc(Cl)c2)cc1 -0.79, Cc1ccccc1NCc1cccc([N+](=O)[O-])c1 0.03, O=C(Nc1c2c(nn1-c1ccc(F)cc1)CS(=O)(=O)C2)c1ccccc1Cl -1.44, O=C(CN1CCN(Cc2cccc(Cl)c2)C1=O)NC1CCCCCCC1 0.45, COc1ccc(-c2cc(C(=O)Nc3sc4c(c3C(N)=O)CCCC4)no2)cc1 0.31, O=C(Nc1ncnc2sc3c(c12)CCCC3)c1ccccc1 0.41, COC(=O)c1c(NC(=O)c2ccc(S(=O)(=O)N3CC(C)CC(C)C3)cc2)sc2c1CC(C)(C)NC2(C)C (stereo not given) -0.34, O=c1oc2ccc3ccccc3c2cc1-c1nc(-c2ccccc2)cs1 0.88, Cc1ccc(S(=O)(=O)N2N=C(c3ccccc3)CC2c2ccccc2Cl)cc1 (stereo not given) 0.52, COc1cc(NC(=O)c2noc3c2CCCCC3)c(OC)cc1Cl -0.93, COc1ccc(Cl)cc1NC(=O)CSc1nc2cc(OC)c(OC)cc2c2nc(C)nn12 -0.11, CCOc1sc2nc(C)n(CC(=O)Nc3ccc(N(C)C)cc3)c(=O)c2c1C -1.08, COC(=O)c1ccccc1Oc1c(F)c(F)nc(NCCO)c1F -0.51, C=CCOc1ccc(NC(=O)C(=O)NC(C)c2ccccc2)cc1 (stereo not given) 0.77, Cc1c(C(=O)Nc2cccc(Cl)c2)oc2ccc(S(=O)(=O)N3CCOCC3)cc12 -0.46, CC1(C)CC(=O)C2=C(C1)OC1=C(C(=O)CC(C)(C)C1)C2c1ccccc1C(=O)O 0.12, O=C1C2C3c4ccccc4C(C(=O)O)(c4ccccc43)C2C(=O)N1c1ccccc1Cl (stereo not given) -0.65, Cc1cccc(NC(=O)c2cc3c(=O)n4cccc(C)c4nc3s2)c1 -1.13, O=S(=O)(c1ccccc1)N1CCN(C2CC3CCC2C3)CC1 (stereo not given) -0.28, COc1ccc(OC)c(C=Nc2oc(-c3ccccc3)c(-c3ccccc3)c2C#N)c1 -1, Cc1cc(C)cc(-n2nc3c(c2NC(=O)CCCCl)CSC3)c1 -0.91, Cc1ccc(-n2nc3c(c2NC(=O)c2ccccc2F)CS(=O)(=O)C3)c(C)c1 -0.44, Cc1ccc(NCc2ccccc2CO)cc1 -0.53, Cn1c(=O)c(Cl)c(O)c2ccccc21 0.2, O=C(Nc1c(C(=O)N2CCC(Cc3ccccc3)CC2)cnn1-c1ccccc1)c1ccc(Br)cc1 0.43, O=C(Cc1c(C(=O)O)[nH]c2ccc(Cl)cc12)NCc1ccc2c(c1)OCO2 1.5, COC(=O)c1c(NC(=O)Cn2cnc([N+](=O)[O-])n2)sc2c1CCCC2 -0.06, CC(C)(C)c1ccc(C(=O)Nc2ccc(N3CCOCC3)c(Cl)c2)cc1 -1.1, COc1ccc(-c2nc3ccccc3n2Cc2ccccc2)cc1OC 0.26, CCC(=O)N1CCc2cc(Br)cc(S(=O)(=O)N3CCCC(C(=O)N4CCN(c5cccc(C(F)(F)F)c5)CC4)C3)c21 (stereo not given) -0.33, NS(=O)(=O)c1ccc(CCNC(=O)c2ccc3c(=O)n(Cc4ccco4)c(=S)[nH]c3c2)cc1 0.48, CCn1cc(C(=O)Nc2cc(Cl)ccc2OC)c(=O)c2ccc(C)nc21 0.75, CCOc1ccccc1N(C)C(=O)C1c2cc(OC)c(OC)cc2C(=O)N(C)C1c1cccnc1 (stereo not given) 1.17, CCCCc1ccc(C(=O)Nc2ccc3nc(N4CCN(C)CC4)cc(C)c3c2)cc1 -0.21, O=C(O)c1ccc2c(c1)C(=O)N(c1cccc(Oc3ccc4c(c3)C(=O)N(c3ccccc3)C4=O)c1)C2=O -2.01, Cc1ccc(C)c(OCCc2c(C)n[nH]c2C)c1 0, Cc1cc(C)cc(NC(=O)CCCn2c(=S)[nH]c3ccccc3c2=O)c1 -1.99, CN(Cc1ccccc1)C(=O)Cn1ncc2c(=O)oc3ccccc3c21 1.21, O=C(N1CCCc2ccccc21)C12CC3CC(CC(C3)C1)C2 -0.74
